Data as given in PubChem BioAssay (NCI).
About 83,000 compounds went through this panel and 20% of them were active in at least one assay; those are over-represented in the sample as a whole.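 The test compound was applied at a single concentration to cells in 96-well plates for 48 hours, and percent growth was recorded.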 Unmarked numbers belong to inactive results. Activity calls are given as the source filed them. How the source made its calls: active means growth percent below 10; inactive means the rest.

Tests used:
Experiment in all cases: NCI-60 one-dose screen, 48 h (100 = growth as untreated, 0 = no growth, -100 = all killed)
Conditions in all cases: 10 µM unless noted
SK-MEL-2 melanoma = tested on: SK-MEL-2 melanoma
EKVX NSCLC = tested on: EKVX NSCLC
SN12C renal = tested on: SN12C renal
UO-31 renal = tested on: UO-31 renal
TK-10 renal = tested on: TK-10 renal
ACHN renal = tested on: ACHN renal
CAKI-1 renal = tested on: CAKI-1 renal
A498 renal = tested on: A498 renal
CCRF-CEM leukemia = tested on: CCRF-CEM leukemia
MOLT-4 leukemia = tested on: MOLT-4 leukemia
SR leukemia = tested on: SR leukemia
RPMI-8226 leukemia = tested on: RPMI-8226 leukemia
OVCAR-8 ovarian = tested on: OVCAR-8 ovarian
OVCAR-5 ovarian = tested on: OVCAR-5 ovarian
OVCAR-4 ovarian = tested on: OVCAR-4 ovarian
SK-OV-3 ovarian = tested on: SK-OV-3 ovarian
IGROV1 ovarian = tested on: IGROV1 ovarian
OVCAR-3 ovarian = tested on: OVCAR-3 ovarian
HS 578T breast = tested on: HS 578T breast
NCI/ADR-RES ovarian = tested on: NCI/ADR-RES ovarian

SMILES | growth (SK-MEL-2 melanoma) | growth (EKVX NSCLC) [%] | growth (SN12C renal) | growth (UO-31 renal) [%] | growth (TK-10 renal) | growth (ACHN renal) | growth (CAKI-1 renal) [%] | growth (A498 renal) | growth (CCRF-CEM leukemia) | growth (MOLT-4 leukemia) | growth (SR leukemia) | growth (RPMI-8226 leukemia) | growth (OVCAR-8 ovarian) | growth (OVCAR-5 ovarian) [%] | growth (OVCAR-4 ovarian) | growth (SK-OV-3 ovarian) [%] | growth (IGROV1 ovarian) [%] | growth (OVCAR-3 ovarian) | growth (HS 578T breast) [%] | growth (NCI/ADR-RES ovarian)
CCN(CC)CCN1C(=O)c2cccc3c(/C=C/CN4C(=O)c5cccc6cccc(c56)C4=O)ccc(c23)C1=O | 108% | 106 | 96.1% | 82 | 129% | 96.8% | 89 | 77.7% | 25.4% | 62.8% | 38.6% | 26.5% | 92.1% | 94.4 | 102% | 112 | 90.1 | 108% | 84.8 | 99.8%
CCOC(=O)c1nn(CC(O)c2ccccc2)c(NC(=O)Nc2cccc(F)c2)c1C (stereo not given) | 95% | 101 | 87.5% | 90.1 | 105% | 107% | 101 | 76.7% | 96.7% | 99.2% | 95.3% | 96.6% | 91.4% | 107 | 94.8% | 107 | 109 | 102% | 94.5 | 106%
O=C(N/N=C/c1cc(Cl)ccc1O)c1ccccc1Nc1ccnc(C(F)(F)F)c1 | 90.7% | 22.9 | 20.7% | 21.1 | 46.4% | 14.9% | 34.6 | 65.7% | 12.4% | 55% | 105% | 47.2% | 63.5% | 57.4 | 28.7% | 25 | 92.5 | 38% | 75 | 22.6%
O=C1Nc2c(C(=O)O)cccc2/C1=N/c1n[nH]c(=S)s1 | 98.8% | 77.6 | 93.4% | 69.9 | 117% | 78% | 52 | 115% | 88.7% | 90% | 84.6% | 87.7% | 91% | 98 | 87.9% | 85.7 | 83 | 99.1% | 87 | 101%
CC1(C)C(N)=Nc2cc(OCCCN3Cc4ccccc4C3)c(OCC3CC3)cc21 | 108% | 77.6 | 84.5% | 58.6 | 81.3% | 96.6% | 52.5 | 92% | 19.1% | 36.1% | 32.4% | 44.3% | 76.8% | 83.2 | 91.4% | 75 | 80.2 | 80.6% | 71.7 | 92.9%
COc1ccc(C(=O)N2c3ccccc3Sc3ccccc32)c(C(F)(F)F)c1 | 47% | 45.6 | 40.1% | 39.8 | 57.4% | 32.5% | 31.8 | 8.71% (active) | 22.4% | 15.1% | 16.3% | 14.2% | 14.9% | 44.6 | 47.1% | 34.4 | 37.9 | -1.95% (active) | 24.3 | 2.91% (active)
COc1ccc(-c2nc(/C=C3\C(=O)N(C)c4ccccc43)c3ccccn23)cc1 | 83.7% | 113 | 82.3% | 69.3 | 60.1% | 64.5% | 94.1 | 103% | 71.7% | 95.7% | -7.02% (active) | 104% | 58.6% | 85.5 | 47.2% | 66.8 | 69.7 | 94.3% | 41.3 | 77.6%
CC1C(/C=N/NC(N)=S)C(C#N)(C#N)C1(C#N)C#N (stereo not given) | 114% | 104 | 105% | 82.4 | 118% | 103% | 91.8 | 103% | 96.5% | 88.8% | 85.6% | 96.6% | 101% | 116 | 103% | 95.8 | 109 | 107% | 91.7 | 110%
Cc1ccc(CNc2c3ccccc3nc3ccccc23)cc1 | 42.7% | 37.9 | 24.9% | 12 | 35.8% | 14% | 18.6 | 7.64% (active) | 20.9% | 4.29% (active) | -0.81% (active) | -11% (active) | 21.8% | 38.1 | 24.5% | 46.9 | 19.4 | 34.1% | 38.5 | 26.1%
O=C(CN1CCCCCC1)Nc1nc2ccc(NCc3ccc(Cl)cc3)cc2s1 | 109% | 96.4 | 95.5% | 88.6 | 110% | 88.7% | 86.1 | 110% | 93% | 92.4% | 97.2% | 79.3% | 95.3% | 98.6 | 96.3% | 107 | 98.4 | 104% | 98 | 106%
CNCc1cccc2c1OCCOCCOCCNS(=O)(=O)c1ccc(cc1)-c1cnc(N)c(n1)C(=O)N2 | 30% | 77.4 | 19.2% | 77.6 | 41.7% | 54.7% | 28.4 | 51.5% | 7.66% (active) | 8.14% (active) | 3.81% (active) | 65.6% | 28% | 56.3 | 50.4% | 27.9 | 24.8 | 2.52% (active) | 48.7 | 108%
CNC1=CC(=O)c2c(C(=O)OC)c(C)[n+]([O-])c(C)c2C1=O | 70.7% | 84 | 40% | 90.7 | 133% | 74.4% | 74.4 | 103% | 81.6% | 95.6% | 95.5% | 76.1% | 35% | 96.1 | 26% | 120 | 70.2 | 7.04% (active) | 94.1 | 70.6%
CSc1nn2c(-c3ccc4ccccc4c3)ccnc2c1C#N | -7.77% (active) | 33.5 | 23.4% | 16.7 | -2.29% (active) | 16% | 22.4 | 21.9% | 41% | 28.5% | 13.8% | 24.1% | 23% | 46.7 | 1.79% (active) | 12.8 | 20.5 | -26% (active) | 33.6 | 2.07% (active)
C=C(c1ccc(OC)c(/C=C/C(=O)c2ccc3c(c2)OCO3)c1)c1cc(OC)c(OC)c(OC)c1 | 32.1% | 23.4 | 8.55% (active) | 23.4 | 23% | -26.5% (active) | 11.6 | 17.7% | 13.3% | 11.1% | 6.41% (active) | 11.7% | 6.09% (active) | 36.6 | 38.9% | 27.4 | 35.2 | 1.16% (active) | 40.8 | 5.57% (active)
Cc1ccc(C(=O)c2ccc(CC(=O)N=Nc3c(O)[nH]c4ccc(Br)cc34)n2C)cc1 | 91.3% | 74.3 | 85.2% | 64.7 | 131% | 88.9% | 79.7 | 89.3% | 95.4% | 86% | 101% | 92.7% | 94.9% | 91.7 | 97.6% | 91.3 | 77.5 | 105% | 99.6 | 87.7%
